Experimental data: PubChem BioAssay (NCATS)
Records with an inconclusive call do not appear. The source made the active and inactive calls. Unless noted, calls come from the whole dose curve; as a rule, active = well fitted curve in the direction sought with a large enough effect; inconclusive = small, poorly fitted or top-dose-only effect, or another doubt; inactive = no such curve, though single readings can be large; an effect the other way counts as inactive or inconclusive.

Legend:
[1] = Cell Viability - LYMP2-003 (AID 965);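 note: cells exposed to compounds for 24 h before reading; nearly all actives have a fitted effect of over 50% in size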; note: potency is the fitted concentration of half-maximal effect
In short: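 qHTS, human lymphoblastoid line, 2500 cells/well, complete medium. 24 h drug, 37 C. ATP-based luminescent readout; Hill-fit AC50.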

[2] = Cell Viability - LYMP2-011 (AID 969); note: nearly all actives have a fitted effect of over 60% in size; note: potency is the fitted concentration of half-maximal effect
In short: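 2500 cells/well in complete medium, compound-treated 24 h at 37 C. Viability read as intracellular ATP by CellTiter-Glo luminescence after 30 min at room temperature. AC50 from Hill fits of qHTS concentration-response data.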

[3] = Cell Viability - LYMP2-017 (AID 972); note: nearly all actives have a fitted effect of over 55% in size; note: potency is the fitted concentration of half-maximal effect
In short: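 LYMP2-017 human lymphoblastoid cells (2500/well) settled 5 hr at 37 C, then exposed to compound 24 hr at 37 C in complete medium. Viability taken as intracellular ATP by CellTiter-Glo luminescence after 30 min at RT; AC50 from Hill fits.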

[4] = Cell Viability - LYMP2-019 (AID 973); note: nearly all actives have a fitted effect of over 55% in size; note: potency is the fitted concentration of half-maximal effect
In short: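 Human lymphoblastoid LYMP2-019 cells (2500/well) preincubated 5 h at 37 C, then treated 24 h at 37 C in complete medium. Viability by CellTiter-Glo ATP luminescence after 30 min at room temperature; AC50 from Hill fits.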

[5] = Cell Viability - LYMP2-021 (AID 974);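 note: compound exposure lasts 24 hours at 37 °C; nearly all actives have a fitted effect of over 55% in size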; note: potency is the fitted concentration of half-maximal effect
In short: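 Human lymphoblastoid LYMP2-021 cells, 2500/well in complete medium, treated 24 hours at 37 C. Intracellular ATP by CellTiter-Glo luminescence (30 min, RT); AC50 from Hill fits of concentration-response.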

[6] = Cell Viability - LYMP2-023 (AID 975); note: nearly all actives have a fitted effect of over 55% in size; note: potency is the fitted concentration of half-maximal effect
In short: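 LYMP2-023 human lymphoblastoid cells, 2500/well, preincubated 5 hr at 37 C, then compound-treated 24 hr at 37 C in complete medium. CellTiter-Glo luminescence (ATP) after 30 min at room temperature; AC50 from Hill-equation fits; tetraoctylammonium bromide positive control.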

[7] = Cell Viability - LYMP2-025 (AID 976); note: potency is the fitted concentration of half-maximal effect
In short: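 Human lymphoblastoid LYMP2-025 cells, 2500/well, exposed 24 h at 37 C in complete medium in 1536-well qHTS. Viability as cellular ATP by CellTiter-Glo luminescence; AC50 from Hill fits of concentration-response data.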

[8] = Cell Viability - LYMP2-002 (AID 977); note: potency is the fitted concentration of half-maximal effect
In short: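 Luminescent ATP readout (CellTiter-Glo, 30 min room temperature) after 24 h compound exposure at 37 C of a human lymphoblastoid line, 2500 cells/well. AC50 values derived by standard Hill fitting of qHTS concentration-response data.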

[9] = Cell Viability - LYMP2-008 (AID 980); note: nearly all actives have a fitted effect of over 60% in size; note: potency is the fitted concentration of half-maximal effect
In short: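 LYMP2-008 lymphoblastoid cells (2500/well) plated 5 h, then treated 24 h at 37 C in complete medium. Viability read as intracellular ATP by CellTiter-Glo luminescence after 30 min at room temperature; AC50 from Hill fits.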

[10] = Cell Viability - LYMP2-010 (AID 981); note: nearly all actives have a fitted effect of over 55% in size; note: potency is the fitted concentration of half-maximal effect
In short: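 Human lymphoblastoid LYMP2-010 cells (2500/well) treated 24 h at 37 C in complete medium; viability read as intracellular ATP by CellTiter-Glo luminescence. AC50 from Hill fits of concentration-response data; tetraoctylammonium bromide positive control.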

[11] = Cell Viability - LYMP2-012 (AID 982); note: potency is the fitted concentration of half-maximal effect
[12] = Cell Viability - LYMP2-014 (AID 983); note: nearly all actives have a fitted effect of over 50% in size; note: potency is the fitted concentration of half-maximal effect
In short: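 LYMP2-014 human lymphoblastoid cells, 2500/well, treated 24 h at 37 C in complete medium; viability by CellTiter-Glo ATP luminescence after 30 min at room temperature. AC50 from Hill fits of qHTS concentration-response; tetraoctylammonium bromide positive control.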

[13] = Cell Viability - LYMP2-016 (AID 984); note: nearly all actives have a fitted effect of over 55% in size; note: potency is the fitted concentration of half-maximal effect
In short: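 Concentration-dependent ATP depletion measured in LYMP2-016 lymphoblastoid cells, 24 h, 37 C; luciferase-based luminescent detection; Hill-equation AC50.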

[14] = Cell Viability - LYMP2-018 (AID 985);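 note: compound exposure lasted 24 hr at 37 °C; nearly all actives have a fitted effect of over 50% in size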; note: potency is the fitted concentration of half-maximal effect
In short: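 Human lymphoblastoid LYMP2-018 cells, 2500/well, settled 5 hr at 37 C then exposed to compound 24 hr at 37 C; intracellular ATP measured by CellTiter-Glo luminescence. AC50 from Hill-equation concentration-response fits.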

[15] = Cell Viability - LYMP2-020 (AID 986); note: nearly all actives have a fitted effect of over 55% in size; note: potency is the fitted concentration of half-maximal effect
In short: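 Human lymphoblastoid LYMP2-020 cells (2500/well) preincubated 5 h at 37 C, then treated 24 h at 37 C. Viability measured as intracellular ATP by CellTiter-Glo luminescence after 30 min at room temperature; AC50 from Hill fits.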

[16] = Cell Viability - LYMP2-022 (AID 987); note: nearly all actives have a fitted effect of over 55% in size; note: potency is the fitted concentration of half-maximal effect
In short: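 LYMP2-022 lymphoblastoid cells (2500/well, complete medium) were treated with compounds for 24 hours at 37 C; intracellular ATP was then read by CellTiter-Glo luminescence after 30 min at room temperature. AC50 values were derived from Hill-equation fits.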

[17] = Cell Viability - LYMP2-024 (AID 988); note: nearly all actives have a fitted effect of over 60% in size; note: potency is the fitted concentration of half-maximal effect
In short: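 Human lymphoblastoid LYMP2-024 cells (2500/well) rested 5 hr, then treated with compound for 24 hr at 37 C in complete medium. Viability was measured as intracellular ATP by CellTiter-Glo luminescence. AC50 values came from Hill-equation fits.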

[18] = Cell Viability - LYMP1-002 - Assay at 24 hr (AID 993); note: potency is the fitted concentration of half-maximal effect
In short: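 Human lymphoblastoid LYMP1-002 cells (2500/well) treated 24 h at 37 °C; viability as intracellular ATP by CellTiter-Glo luminescence. Tetraoctylammonium bromide as positive control; AC50 from Hill-equation fits of qHTS concentration-response.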

[19] = Cell Viability - LYMP1-002 - Assay at 40 hr (AID 994); note: nearly all actives have a fitted effect of over 60% in size; note: potency is the fitted concentration of half-maximal effect
In short: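 LYMP1-002 human lymphoblastoid cells (2500/well, complete medium) were treated with compounds for 40 hr at 37 C. Intracellular ATP was measured by CellTiter-Glo luminescence, and AC50 values came from Hill-equation fits of concentration-response data; tetraoctylammonium bromide was the positive control.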

[20] = target: Androgen receptor (Homo sapiens) (UniProt P10275); assay: qHTS assay for small molecule antagonists of androgen receptor signaling (AID 588516; active = well fitted curve in the direction sought with a large enough effect in the signal ratio, with a control signal flat, not every such curve was filed as active; the % refers to the signal ratio)
Androgen receptor (Homo sapiens), sequence (P10275 whole entry, looked up): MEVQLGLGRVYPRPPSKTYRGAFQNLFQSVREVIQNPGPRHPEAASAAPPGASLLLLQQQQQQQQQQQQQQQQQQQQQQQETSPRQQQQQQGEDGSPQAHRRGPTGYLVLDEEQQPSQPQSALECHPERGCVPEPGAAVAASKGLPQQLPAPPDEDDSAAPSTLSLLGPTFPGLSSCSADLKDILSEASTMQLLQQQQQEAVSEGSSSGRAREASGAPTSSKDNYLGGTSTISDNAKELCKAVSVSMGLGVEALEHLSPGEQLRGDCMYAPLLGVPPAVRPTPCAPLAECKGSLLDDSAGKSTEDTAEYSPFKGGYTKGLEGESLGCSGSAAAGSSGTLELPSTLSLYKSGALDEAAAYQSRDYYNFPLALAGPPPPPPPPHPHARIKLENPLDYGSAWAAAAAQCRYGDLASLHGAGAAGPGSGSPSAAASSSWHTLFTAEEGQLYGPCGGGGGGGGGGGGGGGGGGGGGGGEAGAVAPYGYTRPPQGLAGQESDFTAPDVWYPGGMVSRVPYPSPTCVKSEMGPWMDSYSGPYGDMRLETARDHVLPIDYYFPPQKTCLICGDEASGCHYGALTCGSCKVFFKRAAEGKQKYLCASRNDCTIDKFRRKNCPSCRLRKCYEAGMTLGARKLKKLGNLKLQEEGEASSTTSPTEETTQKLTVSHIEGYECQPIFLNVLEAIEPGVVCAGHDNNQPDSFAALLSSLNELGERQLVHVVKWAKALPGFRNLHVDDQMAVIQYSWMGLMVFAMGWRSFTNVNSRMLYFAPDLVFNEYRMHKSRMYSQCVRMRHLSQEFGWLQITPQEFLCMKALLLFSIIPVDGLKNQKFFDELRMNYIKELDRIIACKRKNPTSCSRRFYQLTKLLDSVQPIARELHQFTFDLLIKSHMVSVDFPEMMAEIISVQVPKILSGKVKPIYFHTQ
In short: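 Compounds tested in titration against 10 nM R1881 in AR-responsive bla reporter HEK 293 cells; CCF4 fluorescence (460/530 nm) after 16 h exposure gave IC50 and efficacy.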

Measured: Potency

CCCCCCCCCc1ccc(O)cc1
inactive: [1] | [2] | [3] | [4] | [5] | [6] | [7] | [8] | [9] | [10] | [11] | [12] | [13] | [14] | [15] | [16] | [17] | [18] | [19]

O=C1C(Cl)=C(Cl)C(=O)C(Cl)=C1Cl
active: [1] 20 µM | [2] 25.1 µM | [3] 20 µM | [4] 25.1 µM | [5] 12.6 µM | [6] 25.1 µM | [7] 50.1 µM | [8] 25.1 µM | [9] 39.8 µM | [10] 12.6 µM | [11] 15.8 µM | [12] 20 µM | [13] 25.1 µM | [14] 39.8 µM | [15] 12.6 µM | [16] 15.8 µM | [17] 10 µM | [18] 39.8 µM | [19] 39.8 µM

O=C(O)COc1cc(Cl)c(Cl)cc1Cl
inactive: [20]

CCS(=O)CCSP(=O)(OC)OC (stereo not given)
inactive: [20]
